Measured potencies and affinities stand elsewhere. Unmarked numbers belong to inactive results. The rule behind the calls is not given here.

The experiment can be described thus: toxicity toward HepG2 liver cells – cell-based, plate reader, cherry-pick, antagonist series, cytotoxicity control, dose response (AID 743416).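 Note: 0% = neutral control wells and -100% = positive control wells.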 The note with it: series mostly up to 26 µM; activity change, negative = cytotoxicity: at the top concentration.
For `O=C(Nc1ccc(N2CCOCC2)c(S(=O)(=O)Nc2ccccc2Cl)c1)c1ccc(F)cc1`, the “activity change, negative = cytotoxicity” value was -9.15%.

Turning to `C[C@H]1CCCCO[C@@H](CN(C)C(=O)Nc2ccc3c(c2)OCO3)[C@@H](C)CN([C@@H](C)CO)C(=O)c2cc(NC(=O)NC3CCCCC3)ccc2O1`, the “activity change, negative = cytotoxicity” value is -26.4% [at 23.5 µM].

As for `COc1ccc(-c2cc(-c3nnc(COC(=O)C4CC4)o3)c3ccccc3n2)cc1OC`, the “activity change, negative = cytotoxicity” value is 76%.

Turning to `O=c1cc(-c2c(F)c(F)c(F)c(F)c2F)oc2ccccc12`, the “activity change, negative = cytotoxicity” value was 11.6%.

Consider `COCC(=O)N[C@@H]1CC[C@@H](CC(=O)NCc2ccccc2OC)O[C@@H]1CO`, for which the “activity change, negative = cytotoxicity” value is -8.04%.

Regarding `CC(C)CCn1cnc2c(oc3nc4c(cc32)CCCC4)c1=O`, the “activity change, negative = cytotoxicity” value was 7.81%.

With `COc1ccc2[nH]c3c(c2c1)CCN1C(=O)N([C@@H](C)C(=O)NCc2ccc(C)cc2)C(=O)[C@]31C`, the “activity change, negative = cytotoxicity” value is 3.42%.

`O=C(Nc1ccc(N2CCOCC2)cc1)c1cnccn1`: the “activity change, negative = cytotoxicity” value is -1.59%.

With `CCOc1ccc(C(=O)Nc2nnc(SCC(=O)NCC3CCCO3)s2)cc1` (stereo not drawn), the “activity change, negative = cytotoxicity” value is 32.3%.

For the compound `CCC(=O)N(C)C[C@H]1Oc2cc(C#CCC(C)C)ccc2S(=O)(=O)N([C@H](C)CO)C[C@@H]1C`, the “activity change, negative = cytotoxicity” value is -13.4%.

As to `Cc1ccc(S(=O)(=O)N2CCCCC2)cc1NC(=O)c1ccc2c(=O)n3c(nc2c1)CCCCC3`, the “activity change, negative = cytotoxicity” value was 9.28%.

Take `C[C@@H]1CN([C@@H](C)CO)S(=O)(=O)c2ccc(C3=CCCC3)cc2O[C@H]1CN(C)C(=O)c1ccccc1`: the “activity change, negative = cytotoxicity” value is -18.8%.

`Cn1nnnc1Sc1ncnc2scc(-c3ccccc3C(F)(F)F)c12`: the “activity change, negative = cytotoxicity” value is -9.93%.

`C[C@H](CO)N1C[C@H](C)[C@H](CN(C)C(=O)Nc2ccccc2)OCCCC[C@H](C)Oc2ccc(NC(=O)Nc3ccccc3)cc2C1=O`: the “activity change, negative = cytotoxicity” value was -10.4%.

With `C[C@H](CO)N1C[C@H](C)[C@H](CN(C)C(=O)Nc2ccc(C(F)(F)F)cc2)OCCCC[C@H](C)Oc2ccc(NC(=O)CCC(F)(F)F)cc2C1=O`, the “activity change, negative = cytotoxicity” value was -13.6%.

In the case of `Cc1ccc(S(=O)(=O)N(C)C[C@H]2Oc3cc(Br)ccc3S(=O)(=O)N([C@H](C)CO)C[C@H]2C)cc1`, the “activity change, negative = cytotoxicity” value is -7.63%.

For the compound `CC[C@H](CO)Oc1cc(NCc2ccc(Cl)c(Cl)c2)c2ncn(C(C)C)c2c1`, the “activity change, negative = cytotoxicity” value was -4.28%.

For the compound `C[C@H](CO)N1C[C@H](C)[C@H](CN(C)C(=O)CN2CCOCC2)Oc2ncc(C#CCN(C)C)cc2C1=O`, the “activity change, negative = cytotoxicity” value is 15.8%.

As for `C[C@H](CO)N1C[C@H](C)[C@H](CN(C)C(=O)Nc2ccccc2)OCCCC[C@H](C)Oc2ccc(NC(=O)C3CCCCC3)cc2C1=O`, the “activity change, negative = cytotoxicity” value is 9.79%.

As to `Cn1nnnc1SCC(=O)N1CCN(C(=O)c2ccco2)CC1`, the “activity change, negative = cytotoxicity” value is 5.76%.

For the compound `COc1ccccc1N/C=C/c1onc(C)c1[N+](=O)[O-]`, the “activity change, negative = cytotoxicity” value was -3.14%.

In the case of `COc1ccc(-c2cc(C(=O)Nc3cccc(O)c3)no2)cc1`, the “activity change, negative = cytotoxicity” value was 2.72%.

In the case of `O=C(Nc1ccc(NC(=O)c2ccco2)nc1)c1ccco1`, the “activity change, negative = cytotoxicity” value was -11.6%.

As to `NCC[C@H]1CC[C@H](NS(=O)(=O)Cc2ccccc2)[C@@H](CO)O1`, the “activity change, negative = cytotoxicity” value was 6.35%.

On to `C[C@H](CO)N1C[C@H](C)[C@H](CN(C)C(=O)Nc2ccc3c(c2)OCO3)OCCCC[C@H](C)Oc2ccc(NC(=O)C3CCCCC3)cc2C1=O`, for which the “activity change, negative = cytotoxicity” value was 31.6%.

Take `C[C@H](CO)N1C[C@H](C)[C@H](CN(C)C(=O)Nc2cccc3ccccc23)OCCCC[C@H](C)Oc2ccc(NC(=O)C3CCCCC3)cc2C1=O`: the “activity change, negative = cytotoxicity” value is 0.712%.

Consider `C[C@H](CO)N1C[C@H](C)[C@H](CN(C)C(=O)Nc2ccc(F)cc2)OCCCC[C@H](C)Oc2ccc(NC(=O)Nc3ccc(F)cc3)cc2C1=O`, for which the “activity change, negative = cytotoxicity” value was -34.2% [at 23.5 µM].

With `COc1ccc(-c2cn3cc(C)ccc3n2)cc1F`, the “activity change, negative = cytotoxicity” value is -3.65%.

For the compound `C[C@H]1CCCCO[C@@H](CN(C)C(=O)Nc2ccccc2)[C@@H](C)CN([C@@H](C)CO)C(=O)c2cc(NC(=O)NC3CCCCC3)ccc2O1`, the “activity change, negative = cytotoxicity” value is 23.7%.

As to `O=c1[nH]c(CSc2ccccn2)nc2c1oc1ccccc12`, the “activity change, negative = cytotoxicity” value is -1.81%.

For the compound `Cc1ccc(-n2cc(CN(C)Cc3nccn3C)c(-c3cccc(C)c3)n2)cc1`, the “activity change, negative = cytotoxicity” value was -9.03%.

`COC(=O)c1ccc2nc(-c3ccc4c(c3)OCO4)cn2c1`: the “activity change, negative = cytotoxicity” value was -13.6%.

For `C[C@H](CO)N1C[C@H](C)[C@@H](CN(C)C(=O)Nc2ccc3c(c2)OCO3)Oc2c(cccc2N(C)C)C1=O`, the “activity change, negative = cytotoxicity” value is 0.337%.

`C[C@H](CO)N1C[C@H](C)[C@H](CN(C)C(=O)Nc2ccccc2)OCCCC[C@H](C)Oc2ccc(NC(=O)CCC(F)(F)F)cc2C1=O`: the “activity change, negative = cytotoxicity” value was 5.48%.

In the case of `O=C(COC(=O)c1ccccc1C(=O)c1ccc(Cl)c([N+](=O)[O-])c1)NC1CC1`, the “activity change, negative = cytotoxicity” value is -22%.

As for `CC(=O)N1CCc2cc(S(=O)(=O)C(C)CC(=O)NCc3ccco3)ccc21` (stereo not drawn), the “activity change, negative = cytotoxicity” value is -0.864%.

Turning to `CCCCNc1c(-c2cccc(-c3cc(C(C)=O)cs3)c2)nc2ccc(C)cn12`, the “activity change, negative = cytotoxicity” value was 6.59%.

As for `COc1ccc(NC(=O)N(C)C[C@@H]2OCCCC[C@H](C)Oc3ccc(NC(=O)C4CCCCC4)cc3C(=O)N([C@H](C)CO)C[C@@H]2C)cc1`, the “activity change, negative = cytotoxicity” value was -2.67%.

Source of the values: PubChem BioAssay.
